In ChEMBL document CHEMBL3988442, “University of Dundee, Small-Polar-MMV Screening Library” (2021):
Screen size: about 48,000 compounds; about 13,000 (27%) showed an effect of 50% or more. This is one part of the list.

The compounds below were run on Wolbachia pipientis (assay: Anti-Wolbachia Cell-Based Screen). Details: 5 µM.
Assay type: functional
Parameters: scale not given: in the data most compounds retested in dose-response had high values

Going from `O=C(O)[C@@H]1CN(C(=O)CCc2ccccn2)C[C@H]1c1ccccc1` to `CCOc1ccccc1CC(=O)N1C[C@@H](C(=O)O)[C@H](c2ccncc2)C1`, the “Percent Effect” value rises from 11.77% to 102.2%.

Compared with `O=C(O)[C@@H]1CN(C(=O)Cc2ccccc2Cl)C[C@H]1C1CC1`, `CCOc1ccccc1CC(=O)N1C[C@@H](C(=O)O)[C@H](C2CC2)C1` is lower in “Percent Effect” value: 117.2% for the first, 111.1% for the second.

Going from `N[C@H]1CN(C(=O)c2ccccc2OCc2ccccc2)C[C@@H]1C1CC1` to `CCOCCOc1ccccc1C(=O)N1C[C@H](C2CC2)[C@@H](N)C1`, the “Percent Effect” value falls from 10.21% to -0.9919%.

Compared with `CCOc1ccccc1CC(=O)N1C[C@H](C2CC2)[C@@H](N)C1`, `CCOc1ccc(CC(=O)N2C[C@H](C3CC3)[C@@H](N)C2)cc1` is lower in “Percent Effect” value: 104.9% for the first, 13.07% for the second.

First: COc1ccccc1[C@@H]1CN(C(=O)Cc2csc(C)n2)C[C@H]1C(=O)O
Second: Cc1nc(C)c(CC(=O)N2C[C@@H](C(=O)O)[C@H](c3ccncc3)C2)s1
The “Percent Effect” value of the first is higher: 12.9% for the first, -15.05% for the second.

First: N[C@H]1CN(C(=O)Cc2ccc(Cl)c(Cl)c2)C[C@@H]1C1CC1
Second: O=C(O)[C@@H]1CN(Cc2cc3c(cc2Cl)OCO3)C[C@H]1C1CC1
The “Percent Effect” value of the first is higher: 0.666% for the first, -1.718% for the second.

Going from `CS(=O)(=O)N1C[C@H]2CNC[C@@]2(C(=O)NCCCc2ccccc2)C1` to `O=C(Cc1ccccc1)NCCNS(=O)(=O)C1CCCCC1`, the “Percent Effect” value rises from 15.21% to 110.7%.

First: C1CCCN(c2nc(C3CC3)ns2)CC1
Second: O=C1CCC2(CCCO2)CCN1Cc1noc(C2CCCC2)n1 (stereo not given)
The “Percent Effect” value of the first is higher: 16.93% for the first, 15.53% for the second.

Going from `CCCS(=O)(=O)N1CCC2(CN(c3cnn(C)c3)C(=O)CN2C)C1.O=C(O)C(F)(F)F` (stereo not given) to `Cn1cnc2c1C(C(=O)N1CCCC1)N(CC1CC1)CC2.O=C(O)C(F)(F)F` (stereo not given), the “Percent Effect” value rises from -3.589% to 6.577%.

Going from `Cc1nn2c(N3CCC(O)C3)cc(-c3ccccc3)nc2c1C` (stereo not given) to `CS(=O)(=O)NCc1cc(-c2cc(F)cc(F)c2)nc(N2CC[C@H](O)C2)n1`, the “Percent Effect” value rises from 3.691% to 97.73%.

Going from `CCc1cc(NC(C)(C)C)nc(N2CCOCC2)n1` to `CCc1cc(NCCS(=O)(=O)N(C)C)nc(N2CCOCC2)n1`, the “Percent Effect” value rises from -8.862% to 7.02%.

Going from `Cc1nc(N2CCCC2)nc(C)c1NS(C)(=O)=O` to `CS(=O)(=O)NCc1cc(-c2cc(F)cc(F)c2)nc(N2CCCC2)n1`, the “Percent Effect” value rises from 5.529% to 85.03%.

First: Cc1cc(F)cc(CN2CCCn3nc(CNS(C)(=O)=O)cc3C2)c1
Second: CS(=O)(=O)NCc1cc(-c2cc(F)cc(F)c2)nc(N2CCOCC2)n1
The “Percent Effect” value of the first is lower: -6.917% for the first, 112.2% for the second.

Going from `Cc1cc(F)cc(S(=O)(=O)NCCCN2CCC(O)CC2)c1` to `O=C(Cc1cccc(F)c1)NCCNS(=O)(=O)C1CCCC1`, the “Percent Effect” value rises from 17.75% to 103.6%.

Compared with `Cc1noc(C)c1CN(C)C(=O)C1CCCN1S(N)(=O)=O` (stereo not given), `CC(C)N1CCC(C(=O)N(C)C(C)c2ccon2)CC1` (stereo not given) is lower in “Percent Effect” value: 1.482% for the first, -1.072% for the second.

Going from `Cc1nc2ccccc2n(Cc2nnnn2C2CC2)c1=O` to `Cc1nnc(SCC(=O)N2CCC3(CC2)c2ccccc2CC3O)o1` (stereo not given), the “Percent Effect” value falls from 11.64% to -11.87%.

Compared with `CCc1ccc(CN2CCN(c3ccc(Cl)nn3)CC2)nc1`, `CCN1CCN(Cc2ccnc(-c3cccnc3)n2)CC1.O=C(O)CC(O)(CC(=O)O)C(=O)O` is lower in “Percent Effect” value: -1.382% for the first, -7.954% for the second.

Compared with `CC(=O)N1CC[C@H]2CC(=O)N(C3CC3)CC[C@H]2C1`, `O=C(NCCNS(=O)(=O)C1CCCCC1)c1ccccc1` is higher in “Percent Effect” value: -2.772% for the first, 130.7% for the second.

Going from `COCc1noc(-c2ccc(N3CCCC3c3ccc(F)cc3)nc2)n1` (stereo not given) to `CCCc1ncc(CN(C)C2CCCN(CCc3ccccc3)C2)cn1` (stereo not given), the “Percent Effect” value falls from 17.95% to -21.26%.

Compared with `CCSc1ccccc1C(=O)N1CC2(COC(C)(C)OC2)C1`, `CN(C)c1cc2c(nn1)CCN(C(=O)c1cc3ccccc3[nH]c1=O)C2` is higher in “Percent Effect” value: 0.7993% for the first, 4.124% for the second.

Compared with `COc1ncc(CN(CCN(C)C)Cc2ccc(C)s2)cn1`, `COc1ncc(CN(C)C2CCN(C(C)C)CC2)cn1` is higher in “Percent Effect” value: 7.179% for the first, 134.1% for the second.

Going from `CCc1ncc(CN(C)C2CCN(C(C)C)CC2)cn1.O=C(O)CC(O)(CC(=O)O)C(=O)O` to `CNc1ncc(CN(C)C2CCN(C(C)C)CC2)cn1`, the “Percent Effect” value falls from 161.6% to 131.8%.

Going from `CC(C)N1CCC(NCc2cccnc2N(C)C)CC1` to `CC(C)N1CCC(NCc2cccnc2N(C)Cc2ccccc2)CC1`, the “Percent Effect” value falls from 4.897% to -0.8543%.

First: Cc1cc2cc(Nc3c(C#N)c(=O)n(C)c(=O)n3C)ccc2[nH]1
Second: COc1ccc(C)cc1-n1cnnc1C1CC(=O)N(C)C1 (stereo not given)
The “Percent Effect” value of the first is lower: 4.966% for the first, 6.21% for the second.

First: COc1ccc2c(c1)CC(NCc1cccc(OCC(N)=O)c1)CC2 (stereo not given)
Second: COc1cccc(Cc2nnc(SC3CCOC3=O)o2)c1 (stereo not given)
The “Percent Effect” value of the first is higher: 2.98% for the first, -7.418% for the second.

Compared with `COc1cc2c(cc1OC)C(=O)C(Sc1nnc(C)o1)C2` (stereo not given), `COc1cc2c(cc1OC)C(=O)C(Sc1nncn1C)C2` (stereo not given) is higher in “Percent Effect” value: 89.14% for the first, 119.4% for the second.

Going from `CNS(=O)(=O)CCn1cc(-c2cc3c(cc2OC)CCC3)nn1` to `COc1cc2c(cc1OC)CN(C(=O)NC(C)c1nncn1C)CC2` (stereo not given), the “Percent Effect” value rises from -24.83% to -16.43%.

Going from `COc1cc2c(cc1OC)C(=O)C(Sc1nnnn1C)C2` (stereo not given) to `CCc1ccc2c(c1)C(CCNC(=O)Cc1cccc(F)c1)C(=O)N2` (stereo not given), the “Percent Effect” value falls from 95.35% to 1.678%.

Going from `O=C(NC1(c2nnn(Cc3ccncc3)n2)CCCC1)c1ccccc1` to `O=C(NCCNS(=O)(=O)c1ccc2c(c1)CCC2)c1ccccc1`, the “Percent Effect” value rises from -7.35% to 4.416%.

Going from `CC(O)(CNc1ccccn1)c1ccccc1` (stereo not given) to `CCS(=O)(=O)NCCNC(=O)c1cnc(-c2ccccc2)nc1`, the “Percent Effect” value falls from 12.1% to 1.605%.

Going from `O=C(CCS(=O)(=O)C1CCCC1)NCCc1cccc(O)c1` to `Cc1cccc(CCNC(=O)CCS(=O)(=O)C2CCCC2)c1`, the “Percent Effect” value rises from 0.8082% to 1.788%.

First: O=C(Cc1ccc(F)cc1)NCCNS(=O)(=O)c1ccc(F)c(F)c1
Second: O=C(Cc1ccc(F)cc1)NCCNS(=O)(=O)C1CCCC1
The “Percent Effect” value of the first is lower: -6.551% for the first, 108.3% for the second.

In the case of `O=C(Cc1ccc(F)cc1)NCCc1ccoc1`, the “Percent Effect” value is reported as 13.31%.
